# Test results taken from the supplement of paper PMC8699584.
# Where a name gives a salt, the structure may show the parent alone. ± gives the standard deviation of the averaged measurements.
# System: Mv4-11
# Assay: cell viability relative to DMSO control (bortezomib = 0%); higher = less growth inhibition
# Conditions: 10 nM; 72 h
# Outline: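 Each plate's values were converted to percentages by linear regression, taking DMSO-treated cells as 100% and positive-control-treated cells as 0%. These plates were 384-well plates of 679 approved and investigational compounds at a single 10 nM dose, onto which acute myeloid leukemia cells were dispensed at 1000 cells per well in 50 µL for 72 h, in duplicate. Cell viability came from CellTiter-Glo luminescence on an EnVision reader.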
row,Compound,cell viability [%]
1,NCC(=O)Nc1ccc(-n2nc(C(F)(F)F)cc2-c2ccc3c(ccc4ccccc43)c2)cc1,101 ± 12
2,C=CC(=O)N1CCC(Oc2cc3c(Nc4ccc(Cl)c(Cl)c4F)ncnc3cc2OC)CC1 [Poziotinib (HM781-36B)],113 ± 10
3,COc1cc2nccc(Oc3ccc(NC(=O)C4(C(=O)Nc5ccc(F)cc5)CC4)cc3)c2cc1OC,44.5 ± 3.8
4,Cc1ccc(NC(=O)c2ccc(CN3CCN(C)CC3)cc2)cc1Nc1nccc(-c2cccnc2)n1 [Imatinib (mesylate)],121 ± 22
5,Cc1ncc(-c2ccnc(Nc3ccc(S(C)(=O)=O)cc3)n2)n1C(C)C,122 ± 13
6,COC(=O)c1ccc2c(c1)NC(=O)/C2=C(\Nc1ccc(N(C)C(=O)CN2CCN(C)CC2)cc1)c1ccccc1 [Nintedanib (BIBF 1120)],113 ± 5.7
7,"Nc1cc(C(F)(F)F)c(-c2cc(N3CCOCC3)nc(N3CCOCC3)n2)cn1 [BKM120 (NVP-BKM120, Buparlisib)]",99.8 ± 2.8
8,COc1cc2ncnc(Oc3cccc(NC(=O)Nc4cc(C(C)(C)C(F)(F)F)on4)c3)c2cc1OC,113 ± 17
9,Cc1cncc2cccc(S(=O)(=O)N3CCCN(C(=O)CN)C[C@@H]3C)c12 [(S)-Glycyl-H-1152 (hydrochloride)],97.4 ± 11
10,O=C(Nc1nc2ccc(NC(=O)C34CC5CC(CC(C5)C3)C4)cc2s1)c1ccccc1,101 ± 8.4
11,COc1cccc(-c2cc(=O)c3ccccc3o2)c1N,103 ± 8.4
12,CC(C)[C@H](CO)Nc1nc(Nc2cccc(Cl)c2)c2ncn(C(C)C)c2n1 [Purvalanol A],106 ± 12
13,COc1cc2nccc(Oc3ccc(NC(=O)C4(C(=O)Nc5ccc(F)cc5)CC4)cc3)c2cc1OC [XL184(Cabozantinib malate)],42 ± 6.5
14,COc1cc2ncnc(Nc3cccc(Cl)c3F)c2cc1OC(=O)N1CCN(C)C[C@H]1C,99.9 ± 8.6
15,c1cc(-c2cnn3cc(-c4ccc(N5CCNCC5)cc4)cnc23)c2cccnc2c1,103 ± 1.1
16,Cc1cccc(/C=N/Nc2cc(N3CCOCC3)n3nc(-c4ccncc4)cc3n2)c1,122 ± 4.4
17,N#CCC(C1CCCC1)n1cc(-c2ncnc3[nH]ccc23)cn1 (stereo not given),113 ± 13
18,"Cc1[nH]c(/C=C2\C(=O)Nc3ccccc32)c(C)c1CCC(=O)O [TSU-68 (SU6668, Orantinib)]",122 ± 14
19,COc1ccc([C@@H]2OC[C@H]3[C@@H]2CO[C@@H]3c2ccc(O[C@@H]3O[C@H](CO)[C@@H](O)[C@H](O)[C@H]3O)c(OC)c2)cc1OC [Forsythin],102 ± 6.1
20,NC(=O)c1ncn([C@@H]2O[C@H](CO)[C@@H](O)[C@H]2O)c1N [AICAR (Acadesine)],111 ± 9.2

row,Compound,cell viability [%]
1,"Cc1c(CN2CCN(C(=O)[C@H](C)O)CC2)sc2c(N3CCOCC3)nc(-c3cnc(N)nc3)nc12 [Apitolisib (GDC-0980, RG7422)]",104 ± 14
2,FC(F)(F)c1ccc(CNc2ccc(Cc3c[nH]c4ncc(Cl)cc34)cn2)cc1,106 ± 19
3,Cc1cc(Nc2cc(N3CCN(C)CC3)nc(/C=C/c3ccccc3)n2)n[nH]1,105 ± 9.9
4,N#Cc1cccc(-c2c[nH]c3ncnc(N4CCOCC4)c23)c1,100 ± 8.2
5,NCCNS(=O)(=O)c1cccc2cnccc12 [H-9 (hydrochloride)],111 ± 4.7
6,C[C@@H]1O[C@@H](Oc2cc(O)c3c(=O)c(O[C@@H]4O[C@@H](C)[C@H](O)[C@@H](O)[C@H]4O)c(-c4ccc(O)cc4)oc3c2)[C@H](O)[C@H](O)[C@H]1O [Kaempferitrin],105 ± 3.1
7,O=C(NOCC1CC1)c1cc(Br)c(F)c(F)c1Nc1ccc(I)cc1Cl,113 ± 2.4
8,CN(C)Cc1cccc(N/C(=C2\C(=O)Nc3cc(C(N)=O)ccc32)c2ccccc2)c1,134 ± 3.4
9,O=C(Nc1ccc(OC(F)(F)F)cc1)c1sccc1NCc1ccnc2ccccc12,109 ± 6
10,O=C(NCCCNc1nc(Nc2cccc(NC(=O)N3CCCC3)c2)ncc1I)c1cccs1,97.5 ± 5.3
11,CCCCCN(CCCOC)C(=O)C(CCC(=O)O)NC(=O)c1ccc(Cl)c(Cl)c1 (stereo not given) [Loxiglumide],108 ± 3.1
12,CC(=O)Nc1nc(C)c(-c2ccc(Cl)c(S(=O)(=O)NCCO)c2)s1,97.8 ± 21
13,FC(F)(F)c1ccc(CNc2ccc(Cc3c[nH]c4ncc(Cl)cc34)cn2)cn1,105 ± 16
14,CCCCCCCCCCCCC/C=C/[C@H](O)[C@@H](N)CO [L-threo-Sphingosine C-18],113 ± 2.5
15,C[C@@H]1CN(C(=O)c2ccc(NC(=O)c3cc(O[C@H](C)c4c(Cl)ccc(F)c4Cl)c(N)nn3)cc2)C[C@H](C)N1 [Ensartinib],118 ± 12
16,O=C(NCCO)c1cccc(-c2cc(Nc3ccc(OC(F)(F)F)cc3)ncn2)c1,107 ± 3.3
17,Oc1cccc(Nc2ncc(F)c(Nc3cccc(O)c3)n2)c1,96.5 ± 16
18,CC(C)c1cnn2c(NCc3ccccc3)cc(NCCCCCCN)nc12,84 ± 18
19,O=C(O)c1c[nH]c2c(ccc3ccccc32)c1=O,106 ± 6.8
20,CC[C@@](C)(Nc1ccnc(-c2c[nH]c3ncccc23)n1)C(=O)NCC(F)(F)F [Decernotinib(VX-509)],89.3 ± 6.1
